Read-out in assay [1]: Interleukin-1 alpha (IL1a), IL1A (gene 3552)
The experiment in a line: BSK_LPS_IL1a: BioMAP Diversity Plus: LPS Assay for Interleukin-1 alpha (IL1a) Biomarker Activity (AID 2283080). The settings on record: primary human HUVEC with PBMC; actives raise or lower the signal. In outline:
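Readout is IL-1a level by ELISA, 24 h post-dose, fitted as gain or loss relative to DMSO. System: LPS-activated human primary co-culture of vascular endothelium and peripheral blood mononuclear cells, with parallel SRB total-protein cytotoxicity.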

Read-out in assay [2]: Monocyte Chemoattractant Protein-1 (MCP1), CCL2 (gene 6347)
The experiment in a line: BSK_LPS_MCP1: BioMAP Diversity Plus: LPS Assay for Monocyte Chemoattractant Protein-1 (MCP1) Biomarker Activity (AID 2283081). The settings on record: primary human HUVEC with PBMC; actives raise or lower the signal. In outline: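 Secreted MCP-1 read by ELISA at 24 h post-dosing in an LPS-activated co-culture of endothelial cells with peripheral blood mononuclear cells. Fits run in both directions, DMSO as baseline; parallel SRB staining tracks overt cytotoxicity.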

Assay [3] in a line: BSK_LPS_PGE2: BioMAP Diversity Plus: LPS Assay for Prostaglandin E2 (PGE2) Biomarker Activity (AID 2283082). As to conditions: primary human HUVEC with PBMC; actives raise or lower the signal. In a few lines: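 HUVEC plus PBMC co-culture stimulated with LPS; secreted PGE2 quantified by ELISA 24 h after chemical dosing. Activity fitted bidirectionally against DMSO as negative control and baseline; parallel SRB total-protein staining served as cytotoxicity check.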

Read-out in assay [4]: Macrophage colony-stimulating factor (MCSF), CSF1 (gene 1435)
The experiment in a line: BSK_LPS_MCSF: BioMAP Diversity Plus: LPS Assay for Macrophage colony-stimulating factor (MCSF) Biomarker Activity (AID 2283083). The settings on record: primary human HUVEC with PBMC; actives raise or lower the signal. In outline:
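Bidirectional fitting against DMSO was applied to M-CSF levels read by ELISA at 24 h post-dose. The system pairs human umbilical vein endothelium with peripheral blood mononuclear cells; parallel SRB staining tracked cytotoxicity.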

Read-out in assay [5]: Tissue Factor, F3 (gene 2152)
The assay is described as follows: BSK_LPS_TissueFactor: BioMAP Diversity Plus: LPS Assay for Tissue Factor Biomarker Activity (AID 2283084). As to conditions: primary human HUVEC with PBMC; actives raise or lower the signal. In a few lines: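 Compound was added to an endothelial cell/PBMC co-culture, and after 24 h tissue factor (CD142) was read by ELISA. Gain or loss of signal was fitted against a DMSO baseline, and parallel SRB staining (560 nm) tracked overt cytotoxicity.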

Read-out in assay [6]: Tumor necrosis factor (Homo sapiens) (UniProt P01375)
The experiment in a line: BSK_LPS_TNFa: BioMAP Diversity Plus: LPS Assay for Tumour Necrosis Factor alpha (TNFa) Biomarker Activity (AID 2283085). The settings on record: primary human HUVEC with PBMC; actives raise or lower the signal. In outline:
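Human umbilical vein endothelial cells co-cultured with PBMC were exposed to test chemical and TNFa measured by ELISA 24 h after dosing. Bidirectional curve fitting was done relative to DMSO as negative control and baseline.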

Read-out in assay [7]: Vascular cell adhesion molecule 1 (VCAM1), VCAM1 (gene 7412)
The experiment in a line: BSK_LPS_VCAM1: BioMAP Diversity Plus: LPS Assay for Vascular cell adhesion molecule 1 (VCAM1) Biomarker Activity (AID 2283086). The settings on record: primary human HUVEC with PBMC; actives raise or lower the signal. In a few lines: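 Human umbilical vein endothelial cells co-cultured with peripheral blood mononuclear cells under LPS stimulation were exposed to test chemical for 24 h. VCAM-1 levels were then measured by ELISA, with bidirectional curve fitting relative to DMSO as negative control and baseline.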

Read-out in assay [8]: CD38, CD38 (gene 952)
The assay is described as follows: BSK_SAg_CD38: BioMAP Diversity Plus: SAg Assay for CD38 Biomarker Activity (AID 2283087). As to conditions: primary human HUVEC with PBMC; actives raise or lower the signal. In outline: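 Fluorescence ELISA of cell-surface CD38 served as the read-out, with either increase or decrease fitted against DMSO controls. Cells were a human umbilical vein endothelium plus PBMC co-culture under SEB/TSST-1 stimulation, measured 24 h after dosing.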

Read-out in assay [9]: CD40, CD40 (gene 958)
The experiment in a line: BSK_SAg_CD40: BioMAP Diversity Plus: SAg Assay for CD40 Biomarker Activity (AID 2283088). The settings on record: primary human HUVEC with PBMC; actives raise or lower the signal. In a few lines: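 CD40 is measured by fluorescence ELISA in an endothelial/PBMC primary human co-culture at 24 h post-dose. Fitting is bidirectional, DMSO baseline. Parallel SRB staining (560 nm) flags cytotoxicity.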

Read-out in assay [10]: CD69, CD69 (gene 969)
The experiment in a line: BSK_SAg_CD69: BioMAP Diversity Plus: SAg Assay for CD69 Biomarker Activity (AID 2283089).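 On AC50: cell surface CD69 protein quantified by ELISA with fluorescence detection.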 The settings on record: primary human HUVEC with PBMC; actives raise or lower the signal. In outline:
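ELISA, fluorescence read-out: CD69 on human umbilical vein endothelial cell + PBMC co-culture, 24 h post-dosing. Gain or loss of signal fitted bidirectionally against DMSO baseline.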

Read-out in assay [11]: Monocyte Chemoattractant Protein-1 (MCP1), CCL2 (gene 6347)
The assay is described as follows: BSK_SAg_MCP1: BioMAP Diversity Plus: SAg Assay for Monocyte Chemoattractant Protein-1 (MCP1) Biomarker Activity (AID 2283090). The settings on record: primary human HUVEC with PBMC; actives raise or lower the signal. In outline:
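MCP-1 levels in the endothelial–PBMC SAg co-culture were quantified by ELISA at 24 h post-dosing; both increases and decreases versus DMSO scored. Cytotoxicity monitored by SRB total protein in parallel cultures.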

Read-out in assay [12]: E-selectin (Homo sapiens) (UniProt P16581)
The assay is described as follows: BSK_SAg_Eselectin: BioMAP Diversity Plus: SAg Assay for Eselectin Biomarker Activity (AID 2283091). As to conditions: primary human HUVEC with PBMC; actives raise or lower the signal. In a few lines:
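Cell-surface E-selectin is read by ELISA at 24 h in the SAg co-culture of HUVEC and PBMC. Curves are fitted in both directions relative to DMSO. Parallel SRB total-protein staining tracks overt toxicity.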

Read-out in assay [13]: Monokine induced gamma interferon (MIG), CXCL9 (gene 4283)
The assay is described as follows: BSK_SAg_MIG: BioMAP Diversity Plus: SAg Assay for Monokine induced gamma interferon (MIG) Biomarker Activity (AID 2283092). The settings on record: primary human HUVEC with PBMC; actives raise or lower the signal. In a few lines:
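ELISA readout of MIG/CXCL9; primary human umbilical vein endothelial cells co-cultured with peripheral blood mononuclear cells; 24 h post-dose; gain/loss fit vs DMSO baseline.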

Assay [14] is described as follows: BSK_SAg_PBMCCytotoxicity: PBMC Cytotoxicity Assessment in the BioMAP Diversity Plus: SAg Assay (AID 2283093).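 Further: PBMC viability measured as Alamar Blue reduction fluorescence at 546/580 nm; fitted both ways against DMSO so a hit may be loss or gain of signal.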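 On AC50: PBMC superantigen activated with SEB plus TSST-1 one hour after compound addition.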 As to conditions: primary human HUVEC with PBMC. In a few lines: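 HUVEC/PBMC co-culture; PBMC exposed to chemical 1 h before SEB and TSST-1 activation (20 ng/mL each), incubated 90 h, then Alamar Blue 6 h, fluorescence 546/580 nm. Bidirectional fit versus DMSO baseline.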

Read-out in assay [15]: Interleukin-8 (IL8), CXCL8 (gene 3576)
The experiment in a line: BSK_SAg_IL8: BioMAP Diversity Plus: SAg Assay for Interleukin-8 (IL8) Biomarker Activity (AID 2283094). The settings on record: primary human HUVEC with PBMC; actives raise or lower the signal. In a few lines:
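Human umbilical vein endothelial cells co-cultured with peripheral blood mononuclear cells; IL-8 measured by ELISA 24 h after chemical dosing. Bidirectional concentration-response fitting used DMSO as negative control and activity baseline.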

Assay [16] can be described thus: BSK_SAg_Proliferation: Cell Proliferation Assessment in the BioMAP Diversity Plus: SAg Assay (AID 2283095).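 Further: relative cell number as total protein by SRB absorbance in sub-confluent culture.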 The settings on record: primary human HUVEC with PBMC. In a few lines: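 Human umbilical vein endothelial cells co-cultured with peripheral blood mononuclear cells; total protein measured by sulforhodamine B staining (0.1% SRB after 10% TCA fixation), absorbance at 560 nm, at 96 h. Bidirectional fit against DMSO baseline.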

A short description of assay [17]: BSK_SAg_SRB: Viability Assessment in the BioMAP Diversity Plus: SAg Assay (AID 2283096).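 Further: cells read one day after compound addition; hits may be either gain or loss of signal compared with DMSO.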 The settings on record: primary human HUVEC with PBMC. In a few lines: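 Human umbilical vein endothelial cells co-cultured with PBMC, read 24 h after compound dosing. Total protein measured by sulforhodamine B staining (0.1% SRB after 10% TCA fixation, absorbance 560 nm); bidirectional fit versus DMSO baseline.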

Assay [18] has as its target human CYP19A1, CYP19A1 (gene 1588) (UniProt P11511). The assay is described as follows: NVS_ADME_hCYP19A1: NovaScreen (NVS) CYP450-related Enzyme Activity (ADME) Assay for human CYP19A1 (AID 2283098; active means hit-call score of the fitted dose curve at least 0.9, where 1 is the maximum). In outline: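 Recombinant enzyme in a cell-free format, read 0.5 h after dosing by fluorescence from a fluorogenic substrate. Loss of signal was fitted against acetonitrile as baseline. Primary screen in duplicate at 10 uM, actives then tested in concentration series.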

The term AC50 denotes the midpoint of the concentration-response curve, whichever way the signal moves.

The structures appear in SMILES notation. Inconclusive results are not listed. Active and inactive are the calls of the source. How the source made its calls, unless noted: active means hit-call score of the fitted dose curve at least 0.9, where 1 is the maximum; inactive means score below 0.9.

Sequence of Tumor necrosis factor (Homo sapiens) (P01375 whole entry, looked up): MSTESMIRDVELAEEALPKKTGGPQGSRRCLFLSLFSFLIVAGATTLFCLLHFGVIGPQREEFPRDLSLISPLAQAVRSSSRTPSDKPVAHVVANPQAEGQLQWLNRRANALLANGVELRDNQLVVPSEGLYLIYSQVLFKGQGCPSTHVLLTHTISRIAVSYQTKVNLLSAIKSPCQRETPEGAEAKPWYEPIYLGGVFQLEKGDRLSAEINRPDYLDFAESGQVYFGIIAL
Sequence of E-selectin (Homo sapiens) (P16581 whole entry, looked up): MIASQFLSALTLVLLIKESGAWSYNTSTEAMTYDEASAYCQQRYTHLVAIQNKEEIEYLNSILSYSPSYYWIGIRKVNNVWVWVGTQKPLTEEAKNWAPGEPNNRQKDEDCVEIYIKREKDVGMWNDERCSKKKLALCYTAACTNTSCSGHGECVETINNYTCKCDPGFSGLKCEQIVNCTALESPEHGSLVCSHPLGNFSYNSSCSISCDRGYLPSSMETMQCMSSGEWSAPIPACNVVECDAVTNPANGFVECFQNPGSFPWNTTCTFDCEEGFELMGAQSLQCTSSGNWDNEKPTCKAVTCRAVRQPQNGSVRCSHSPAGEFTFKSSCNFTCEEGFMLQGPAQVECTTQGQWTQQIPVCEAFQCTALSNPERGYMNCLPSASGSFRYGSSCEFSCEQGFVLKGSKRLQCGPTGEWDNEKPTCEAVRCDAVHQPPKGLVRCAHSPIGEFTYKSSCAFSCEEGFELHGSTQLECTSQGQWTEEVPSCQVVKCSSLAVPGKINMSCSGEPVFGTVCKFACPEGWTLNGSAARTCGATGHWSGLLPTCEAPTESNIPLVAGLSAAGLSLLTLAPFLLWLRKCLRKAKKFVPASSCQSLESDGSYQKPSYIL
Sequence of human CYP19A1, CYP19A1 (gene 1588) (P11511 whole entry, looked up): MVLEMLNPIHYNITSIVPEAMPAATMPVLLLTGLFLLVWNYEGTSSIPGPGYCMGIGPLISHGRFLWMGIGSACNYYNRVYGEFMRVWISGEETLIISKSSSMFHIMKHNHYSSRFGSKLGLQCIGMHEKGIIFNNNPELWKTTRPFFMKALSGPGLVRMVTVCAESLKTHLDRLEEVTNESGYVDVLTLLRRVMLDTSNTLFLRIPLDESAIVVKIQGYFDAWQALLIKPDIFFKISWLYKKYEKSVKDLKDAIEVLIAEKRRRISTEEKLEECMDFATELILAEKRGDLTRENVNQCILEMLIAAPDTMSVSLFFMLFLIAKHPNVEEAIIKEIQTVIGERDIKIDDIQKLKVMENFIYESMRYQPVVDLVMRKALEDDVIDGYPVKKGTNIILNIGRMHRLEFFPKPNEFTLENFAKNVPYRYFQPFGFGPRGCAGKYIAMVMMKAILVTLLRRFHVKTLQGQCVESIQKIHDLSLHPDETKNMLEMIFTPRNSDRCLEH

As to `CC(C)C1(C)N=C(c2ncccc2C(=O)O)NC1=O` (configuration not stated), the result in assay [1], in assay [2], in [3], in assay [4], in [5] and in [6] was inactive. Besides, the outcome in assay [7], in [8], in [9], in assay [10], in assay [11] and in assay [12] was inactive. In addition, the result in [13], in assay [14], in [15], in [16] and in assay [17] was inactive.

For the compound `Cc1cc(C)nc(Nc2ccccc2)n1`, the result in assay [1], in assay [3], in assay [4], in [5], in assay [6] and in assay [7] was inactive. Besides, the result in assay [9], in [10], in assay [11], in assay [13], in assay [16] and in assay [17] was inactive. In addition, the AC50 in assay [8] is 20 µM (active); in [12], 20 µM (active); in assay [14] it was 7.57 µM (active); in assay [15], 13.8 µM (active).

`CCOc1nc(F)cc2nc(S(=O)(=O)Nc3c(Cl)cccc3Cl)nn12`: the outcome in [1], in [2], in assay [3], in assay [4], in [5] and in [6] was inactive. Further, the result in assay [7], in [8], in assay [9], in assay [10], in assay [11] and in assay [12] was inactive. Further, the result in assay [13], in [14], in [15], in assay [16] and in assay [17] was inactive.

`CC1(C)CON(Cc2ccccc2Cl)C1=O`: the outcome in assay [1], in assay [2], in assay [3], in assay [4], in assay [5] and in [6] was inactive. The outcome in assay [7], in assay [8], in assay [9], in [10], in [11] and in [12] was inactive. For the same compound, the result in assay [13], in assay [14], in assay [15], in [16] and in [17] was inactive.

As to `Cn1c(-c2ccccc2)cc(-c2ccccc2)[n+]1C`, the result in assay [1], in [2], in assay [3], in assay [4], in assay [5] and in assay [6] was inactive. In addition, the outcome in [7], in assay [13] and in [17] was inactive. Besides, the AC50 was 2.68 µM (active) in assay [8]; 7.51 µM (active) in assay [9]; 2.99 µM (active) in assay [10]; 5.52 µM (active) in [11]; 4.84 µM (active) in [12]; 3.97 µM (active) in assay [14]. The values for the concentration at half-maximal activity (AC50) in assay [15] and in assay [16] were 4.04 µM (active) and 3.16 µM (active), respectively.

Consider `CCOC(=O)C(C)OC(=O)c1cc(Oc2ccc(C(F)(F)F)cc2Cl)ccc1[N+](=O)[O-]` (configuration not stated), for which the outcome in [1], in assay [2], in [4], in [5], in assay [7] and in assay [11] was inactive. Also, the result in assay [13], in assay [14], in [15] and in [18] was inactive. The AC50 is 2.12 µM (active) in [3]; 3.73 µM (active) in assay [6]; 9.17 µM (active) in assay [8]; 3.97 µM (active) in assay [9]; 12.8 µM (active) in [10]; 10 µM (active) in [12]. Moreover, the AC50 in assay [16] is 30.9 µM (active); in assay [17], 14 µM (active).

For the origin of these results see PubChem BioAssay (EPA / NIEHS).
